Measurements: PubChem BioAssay (Tox21)
Inconclusive results are not listed. Active and inactive are the calls of the source. Unless noted, the call rests on the fitted dose curve; in most records, active means well fitted curve in the direction sought with a large enough effect in the repeat runs; inconclusive means weak or mixed curves; inactive means no such curve, though single readings can be large; an effect the other way counts as inactive or inconclusive.

How the values were obtained:
[1] = qHTS assay to test for compound auto fluorescence at 535 nm (green) in HEK293 cells (AID 720680)
[2] = qHTS assay to test for compound auto fluorescence at 460 nm (blue) in HEK293 cell free culture (AID 720681)
In short: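 Blue fluorescence (Ex 405/Em 460 nm, triamterene-equivalent) was read immediately after pin transfer of compound or DMSO into medium (DMEM, 10% FBS) without cells.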

[3] = qHTS assay to test for compound auto fluorescence at 535 nm (green) in HEK293 cell free culture (AID 720682)
In short: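 Measurement is a direct plate read of green fluorescence (485 nm in, 535 nm out) after compound addition to serum-supplemented DMEM lacking cells, with fluorescein used to express intensities.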

[4] = qHTS assay to test for compound auto fluorescence at 590 nm (red) in HEK293 cell free culture (AID 720683)
In short: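 Red-channel autofluorescence of compounds in culture medium (DMEM, 10% FBS), no cells, measured at 540/590 nm. Rose Bengal sodium is the reference fluorophore for equivalence.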

[5] = qHTS assay to test for compound auto fluorescence at 590 nm (red) in HepG2 cell free culture (AID 720684)
In short: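 Steps: dispense MEM/10% FBS medium, no cells; pin compound or DMSO vehicle; read red channel, Ex/Em 540/590 nm. Output given as Rose Bengal sodium equivalents.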

[6] = qHTS assay to test for compound auto fluorescence at 460 nm (blue) in HepG2 cell free culture (AID 720685)
In short: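 Compound (23 nL) or DMSO pinned into cell-free MEM with 10% FBS; blue fluorescence read at 405/460 nm excitation/emission, expressed as auto-fluorescence equivalency to triamterene.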

[7] = qHTS assay to test for compound auto fluorescence at 535 nm (green) in HepG2 cell free culture (AID 720686)
[8] = qHTS assay to test for compound auto fluorescence at 460 nm (blue) in HepG2 cells (AID 720687)
In short: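 Blue-channel autofluorescence (Ex/Em 405/460 nm, triamterene-equivalent) was measured after 1 hr compound exposure at 37 C, 5% CO2. Cells were HepG2, plated overnight at 37 C in MEM plus 10% FBS.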

[9] = biological target: Glucocorticoid receptor (Homo sapiens) (UniProt P04150); experiment: qHTS assay to identify small molecule agonists of the glucocorticoid receptor (GR) signaling pathway (AID 720691; active means well fitted activation curve with a large enough effect in the signal ratio in the repeat runs, not every such curve was filed as active; the % refers to the signal ratio)
In short: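 qHTS in GR-bla HeLa cells: 4 h settling at 37 C/5% CO2, 18 h compound incubation at 37 C, 2 h LiveBLAzer B/G FRET substrate at room temperature, fluorescence intensity measured.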

[10] = qHTS assay to identify small molecule antagonists of the glucocorticoid receptor (GR) signaling pathway - cell viability counter screen (AID 720693); further: nearly all actives have a fitted effect of over 55% in size; further: potency means the concentration at half of the fitted maximal effect
[11] = qHTS assay for identifying genotoxic compounds that show differential cytotoxicity against isogenic chicken DT40 cell lines with known DNA damage response pathways - wild type cell line (AID 743012); further: nearly all actives have a fitted effect of over 60% in size; further: potency means the concentration at half of the fitted maximal effect
In short: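 First, wild type DT40 cells were plated at 300 per well and equilibrated about 0.5 h at 37 C/5% CO2. Next, compounds in DMSO were added and exposure lasted 40 h. Finally, CellTiter-Glo was added for 30 min at room temperature and luminescence recorded.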

[12] = qHTS assay for identifying genotoxic compounds that show differential cytotoxicity against isogenic chicken DT40 cell lines with known DNA damage response pathways - Rev3 mutant cell line (AID 743014); further: nearly all actives have a fitted effect of over 55% in size; further: potency means the concentration at half of the fitted maximal effect
[13] = qHTS assay for identifying genotoxic compounds that show differential cytotoxicity against isogenic chicken DT40 cell lines with known DNA damage response pathways - Rad54/Ku70 mutant cell line (AID 743015); further: nearly all actives have a fitted effect of over 60% in size; further: potency means the concentration at half of the fitted maximal effect
[14] = biological target: Glucocorticoid receptor (Homo sapiens) (UniProt P04150); experiment: qHTS assay to identify small molecule antagonists of the glucocorticoid receptor (GR) signaling pathway (AID 720692; active means well fitted inhibition curve with a large enough effect in the signal ratio in the repeat runs, not every such curve was filed as active; the % refers to the signal ratio)
In short: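 Inhibition of glucocorticoid signalling is measured in HeLa cells with a GRE-controlled beta-lactamase reporter; cells are co-treated with compound and 5 nM dexamethasone (final) for 18 h before FRET substrate readout.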

[15] = qHTS assay to identify small molecule antagonists of the androgen receptor (AR) signaling pathway - cell viability counter screen (AID 743033; further: nearly all actives have a fitted effect of over 45% in size)
[16] = qHTS assay to identify small molecule antagonists of the androgen receptor (AR) signaling pathway using the MDA cell line - cell viability counter screen (AID 743041; further: nearly all actives have a fitted effect of over 45% in size)
In short: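 Cells were plated at 3,000 per well and left 5 h. Compounds in DMSO were then pinned in, followed by R1881. After 16 h at 37C, CellTiter-Fluor fluorescence gave viability.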

[17] = biological target: Androgen receptor (Homo sapiens) (UniProt P10275); experiment: qHTS assay to identify small molecule agonists of the androgen receptor (AR) signaling pathway (AID 743036; active means well fitted activation curve with a large enough effect in the signal ratio in the repeat runs, with a control signal flat, not every such curve was filed as active; the % refers to the signal ratio)
In short: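 Beta-lactamase under UAS control, stably integrated in HEK293 GripTite cells, reports receptor activation. After 16 h compound treatment, cells received FRET substrate for 2 h at room temperature before fluorescence reading.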

[18] = biological target: Androgen receptor (Homo sapiens) (UniProt P10275); experiment: qHTS assay to identify small molecule agonists of the androgen receptor (AR) signaling pathway using the MDA cell line (AID 743040; further: nearly all actives have a fitted effect of over 20% in size)
In short: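 Cells plated, 5 h at 37C/0% CO2; compound or DMSO pinned; 16 h at 37C; ONE-Glo added; luminescence measured after 30 min at room temperature. Reporter line: MDA-kb2 with MMTV-luciferase responsive to AR and GR.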

[19] = biological target: Androgen receptor (Homo sapiens) (UniProt P10275); experiment: qHTS assay to identify small molecule antagonists of the androgen receptor (AR) signaling pathway using the MDA cell line (AID 743042; further: nearly all actives have a fitted effect of over 55% in size)
In short: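 Antagonist mode: compounds plus R1881 agonist added to MDA-kb2 AR-luc cells, incubated 16 h at 37C. Luciferase reporter luminescence quantified, with multiplexed CellTiter-Fluor readout for cell viability.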

Measured: Potency

Chain of Androgen receptor (Homo sapiens) (P10275 whole entry, looked up): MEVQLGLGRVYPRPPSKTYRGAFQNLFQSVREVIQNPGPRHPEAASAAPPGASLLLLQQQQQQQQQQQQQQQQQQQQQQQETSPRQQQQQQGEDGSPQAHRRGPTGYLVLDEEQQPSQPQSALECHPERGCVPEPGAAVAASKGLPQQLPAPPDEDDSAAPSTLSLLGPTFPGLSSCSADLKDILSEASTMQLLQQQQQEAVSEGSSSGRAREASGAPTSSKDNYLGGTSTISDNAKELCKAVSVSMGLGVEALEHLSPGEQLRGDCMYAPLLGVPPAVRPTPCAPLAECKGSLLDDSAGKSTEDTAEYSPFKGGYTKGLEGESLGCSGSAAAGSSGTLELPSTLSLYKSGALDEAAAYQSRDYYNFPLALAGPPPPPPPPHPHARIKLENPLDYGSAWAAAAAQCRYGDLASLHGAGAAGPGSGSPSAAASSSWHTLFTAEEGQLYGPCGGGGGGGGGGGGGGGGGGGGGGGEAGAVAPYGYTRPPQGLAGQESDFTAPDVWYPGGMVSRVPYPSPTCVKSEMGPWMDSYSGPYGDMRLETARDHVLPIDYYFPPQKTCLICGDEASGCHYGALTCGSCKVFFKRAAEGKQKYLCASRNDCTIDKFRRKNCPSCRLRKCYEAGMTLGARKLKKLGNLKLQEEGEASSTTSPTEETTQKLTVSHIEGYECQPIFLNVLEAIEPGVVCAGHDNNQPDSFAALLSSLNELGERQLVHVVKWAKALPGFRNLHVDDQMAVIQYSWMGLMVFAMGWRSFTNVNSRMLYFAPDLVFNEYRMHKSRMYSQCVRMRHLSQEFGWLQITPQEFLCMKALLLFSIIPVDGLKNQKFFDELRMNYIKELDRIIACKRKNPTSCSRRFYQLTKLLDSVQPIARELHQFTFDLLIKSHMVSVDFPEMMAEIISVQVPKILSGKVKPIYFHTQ
Chain of Glucocorticoid receptor (Homo sapiens) (P04150 whole entry, looked up): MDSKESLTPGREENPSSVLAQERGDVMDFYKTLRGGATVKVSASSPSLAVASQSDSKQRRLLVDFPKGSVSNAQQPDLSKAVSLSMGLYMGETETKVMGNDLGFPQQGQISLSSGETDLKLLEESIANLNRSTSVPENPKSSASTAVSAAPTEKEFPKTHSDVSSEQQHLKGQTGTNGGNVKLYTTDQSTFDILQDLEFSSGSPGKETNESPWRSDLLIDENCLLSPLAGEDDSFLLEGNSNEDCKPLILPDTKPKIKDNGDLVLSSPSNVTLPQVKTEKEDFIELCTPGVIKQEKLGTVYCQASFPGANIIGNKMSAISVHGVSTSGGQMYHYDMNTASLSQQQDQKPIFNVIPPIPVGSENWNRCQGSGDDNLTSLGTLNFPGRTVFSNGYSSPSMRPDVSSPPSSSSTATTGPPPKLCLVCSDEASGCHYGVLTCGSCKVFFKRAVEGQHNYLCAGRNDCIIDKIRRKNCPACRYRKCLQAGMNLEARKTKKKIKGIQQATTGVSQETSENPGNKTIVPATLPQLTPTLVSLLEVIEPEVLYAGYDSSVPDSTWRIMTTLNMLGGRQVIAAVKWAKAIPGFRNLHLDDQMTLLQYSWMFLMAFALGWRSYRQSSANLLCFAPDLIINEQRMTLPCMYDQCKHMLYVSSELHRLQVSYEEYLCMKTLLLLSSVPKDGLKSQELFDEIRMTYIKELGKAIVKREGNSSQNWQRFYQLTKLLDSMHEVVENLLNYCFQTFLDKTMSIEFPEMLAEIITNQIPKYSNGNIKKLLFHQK

CCCCCCOC(=O)c1ccccc1
active: [11] 68.6 µM | [12] 61.1 µM | [13] 61.1 µM
not listed: [14] | [15] | [16] | [17] | [18] | [19]
inactive: all other assays above

CC(C)(C(=O)O)c1ccc(C(O)CCCN2CCC(C(O)(c3ccccc3)c3ccccc3)CC2)cc1 (centres undefined)
not listed: [11] | [12] | [13] | [17] | [18] | [19]
inactive: all other assays above

CC(C)CCCCCCCOC(=O)c1ccc(C(=O)OCCCCCCCC(C)C)c(C(=O)OCCCCCCCC(C)C)c1
not listed: [14] | [17] | [18] | [19]
inactive: all other assays above

Nc1ccccc1Nc1ccccc1
active: [10] 55.1 µM | [11] 19.4 µM | [12] 8.66 µM | [13] 15.4 µM
not listed: [9] | [14] | [17] | [18] | [19]
inactive: all other assays above

O=C1C=CCCC1
not listed: [9] | [14] | [17] | [18] | [19]
inactive: all other assays above

OCCCO
not listed: [9]
inactive: all other assays above

CC(CCl)OC(C)CCl (centres undefined)
not listed: [11] | [14] | [17] | [18] | [19]
inactive: all other assays above

CCOC(C)OCC
not listed: [9] | [17] | [18] | [19]
inactive: all other assays above

Nc1ncnc2c1ncn2[C@@H]1O[C@H](CO)[C@@H](O)[C@H]1O
not listed: [13] | [14] | [15] | [17] | [18] | [19]
inactive: all other assays above
